Assay outcomes from PubChem.
MITF inh = human MITF inhibition, primary screen | AID 1259374 | inhibition, % at 2.6 µM | hit rate 0.91% among 650,000 | AlphaScreen MITF homodimerization, bead proximity signal | O75030; in the data active = inhibition above about 50%
Target sequence (O75030 whole entry, looked up): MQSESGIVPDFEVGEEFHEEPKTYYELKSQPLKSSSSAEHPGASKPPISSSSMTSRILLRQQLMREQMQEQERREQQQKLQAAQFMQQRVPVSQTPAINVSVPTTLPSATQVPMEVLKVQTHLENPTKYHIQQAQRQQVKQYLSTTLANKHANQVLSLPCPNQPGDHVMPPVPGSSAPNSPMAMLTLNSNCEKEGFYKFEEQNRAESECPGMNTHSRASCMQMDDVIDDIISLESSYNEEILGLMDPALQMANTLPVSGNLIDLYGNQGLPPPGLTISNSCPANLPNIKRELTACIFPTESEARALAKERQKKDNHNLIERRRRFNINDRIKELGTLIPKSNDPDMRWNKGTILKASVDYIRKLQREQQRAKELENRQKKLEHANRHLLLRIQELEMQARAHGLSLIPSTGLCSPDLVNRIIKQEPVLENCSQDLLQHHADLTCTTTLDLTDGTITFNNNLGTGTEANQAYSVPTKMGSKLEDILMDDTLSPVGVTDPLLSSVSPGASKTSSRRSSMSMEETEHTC
FBW7 activator = activators of human E3 ligase FBW7. hit rate 0.13% among 650,000. Q969H0. normalized activity (activation), % at 26.1 µM. AlphaScreen FBW7–phospho-cyclin E peptide binding, activator screen; in the data active = normalized activity above about 1.9%;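 also: purified mutant Fbw7 with reduced substrate affinity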
TEAD-YAP block = TEAD-YAP interaction inhibition. HEK-TIYL cells, TEAD-Gal4/YAP UAS-luciferase luminescence. inhibition, % at 9.12 µM. hit rate 1.4% among 640,000. AID 1259422; in the data active = inhibition above about 32%
GPR151 ag = activators of human GPR151 | hit rate 1% among 650,000 | AID 1508602 | Q8TDV0 | PathHunter beta-arrestin GPR151 cells, luminescence | activation, % at 11.2 µM; in the data active = activation above about 4.9%
Large screens that a line does not name were inactive; ! = not confirmed by another sample. The list is not random: actives were taken first. Their share in the collection is about 3.5%.

COc1cc(CN2CCN(S(=O)(=O)c3ccc(NC(C)=O)cc3)CC2)ccc1OCc1ccccc1	none
COc1ccc(C2=NN(C(=O)c3ccco3)C(O)(C(F)(F)F)C2)cc1 (centres undefined)	TEAD-YAP block 41.3
COC(=O)c1cnn2c(C)c(Cc3ccc(C)cc3)c(C)nc12	TEAD-YAP block 43
O=c1c(Oc2ccc(Cl)cc2)coc2cc(O)ccc12	none
O=C1CN(S(=O)(=O)c2ccc(Br)cc2)c2ccccc2N1	none
O=C(CSc1nc2[nH]ncc2c(=O)n1-c1ccc(Br)cc1)Nc1ccc2c(c1)OCCO2	TEAD-YAP block 42
COCc1cc(C)nc2c1C1=NC(c3ccccc3)(c3ccccc3)c3ccccc3N1C(N)=CS2	none
CCc1ccc2nc3sc(C(N)=O)c(N)c3cc2c1	TEAD-YAP block 91.5
CC(=O)Nc1cccc(Oc2ccc3c(c2)C(=O)N(c2cccc(OC(C)=O)c2)C3=O)c1	TEAD-YAP block 45.8
CC(C)=CC(=O)N1CCC(Oc2ccc(C(=O)NCCc3ccccc3)cc2)CC1	none
Cc1ccc(/C=C2/SC(=S)N(CCCC(=O)O)C2=O)cc1	TEAD-YAP block 86
COC(=O)c1c(OCc2ccccn2)cc(=O)n2c1CCN(C(=O)CC(C)(C)C)CC2	none
O=C(NCCN1CCOCC1)c1ccc2nc(-c3ccc(C(=O)NC4CC4)cc3)sc2c1	none
CC(=O)c1cccc(-c2nc3ncnc(Nc4ccccc4)c3[nH]2)c1	none
COc1ccc(-n2ncc3c(=O)n(CC(=O)Nc4cccc(F)c4)cnc32)cc1	none
C/C(=N\NC(=O)c1cc(C)nc2ccccc12)c1ccco1	TEAD-YAP block 44.7
O=C(N/N=C/c1ccc(O)cc1)c1cccc(O)c1	none
COc1ccc(C)cc1Cn1c(-c2nonc2N)nc2ccccc21	TEAD-YAP block 53
CC(=O)Nc1ccc(S(=O)(=O)N2CCN(Cc3ccccc3[N+](=O)[O-])CC2)cc1	none
CCOc1ccc(NC(=O)N2CCC(CN3CCCCCC3)CC2)cc1	none
Cc1ccccc1NC(=O)CSc1nnc(C2CCCCC2)o1	none
CCc1ccc(NCCC(=O)c2ccc(C)o2)cc1	none
Cc1ccccc1-n1nc2c(c1NC(=O)c1cc(Cl)ccc1[N+](=O)[O-])CSC2	none
COc1ccccc1-n1cc(CN2CCN3C(=O)[C@H](COCc4ccccc4)NC(=O)[C@H]3C2)cn1	none
CN1CCC(Oc2ccc(C(=O)Nc3ccc4[nH]ncc4c3)cn2)CC1	TEAD-YAP block 87.5
COc1cc2nc(CN3CCN(c4ccccc4F)CC3)[nH]c(=O)c2cc1OC	TEAD-YAP block 47.9
CC1=CC(C)(C)N(S(=O)(=O)c2ccc(Br)cc2)c2ccc(C)cc21	TEAD-YAP block 57.6
Cc1nc(C)c(C(=O)N2CCN(Cc3csc(-c4ccccc4)n3)CC2)s1	TEAD-YAP block 40
COc1ccccc1OCc1nnc(SCC(=O)N(C)C)o1	none
CC(=O)NC(c1cccc(Cl)c1)c1cc(Cl)c2cccnc2c1O (centres undefined)	TEAD-YAP block 35.8
CC1CCCCN1c1ncnc(N)c1[N+](=O)[O-] (centres undefined)	TEAD-YAP block 41.5
Cc1ccc(/C=C2\SC(=S)N(CCCC(=O)Nc3cccnc3)C2=O)cc1	TEAD-YAP block 34
O=c1c(-c2ccc(O)cc2)coc2cc(OC3OC(CO)C(O)C(O)C3O)ccc12 (centres undefined)	TEAD-YAP block 53.9
CN1CCCC(Oc2ccnc(C(=O)Nc3ccc4[nH]ncc4c3)c2)C1 (centres undefined)	TEAD-YAP block 44.8
COc1ccc(C(=O)COC(=O)c2ccc(Br)cc2)cc1[N+](=O)[O-]	none
Cc1c(C(=O)N2CCN(Cc3ccccc3)CC2)sc2ncn(Cc3ccccc3Cl)c(=O)c12	none
CCOc1ccc(/C(O)=C2/C(=O)C(=O)N(Cc3cccnc3)C2c2ccc(C)cc2)cc1C (centres undefined)	none
CCCNc1nc(Nc2cccnc2)nc2c1ncn2-c1ccccc1	none
CC[C@@]1(O)C(=O)OCc2c1cc1n(c2=O)Cc2cc3c(CN(C)C)c(O)ccc3nc2-1	MITF inh 67!
O=C(c1ccc2nc3ccccc3c(=O)n2c1)N1CC=C(c2ccccc2)CC1	none
O=C(CSc1nnc(-c2ccncc2)o1)c1cccc([N+](=O)[O-])c1	none
COc1ccc(CCNc2nc(-c3ccc(C(=O)NC4CC4)cc3)nc3c2ncn3CCN2CCCC2=O)cc1	TEAD-YAP block 39
COc1cc(NC(=O)c2ccc3nc(-c4ccc(C(=O)N5CCN(C)CC5)cc4)sc3c2)cc(OC)c1OC	TEAD-YAP block 52
COc1ccc(Cc2cnc(NC(=O)/C=C/c3ccco3)s2)cc1	TEAD-YAP block 64
CC(C)Oc1ccc(CC(=O)c2ccc(O)cc2O)cc1	TEAD-YAP block 66
O=C(Nc1cccc(O)c1)c1cc(-c2cccnc2)on1	none
Cc1nc(N/N=C/c2ccc(O)cc2O)cc(-c2ccccc2)n1	none
Nc1c(C(=O)Nc2cccc3ccccc23)sc2nc3c(cc12)C(=O)CCC3	TEAD-YAP block 61.2
O=C(CCC(=O)N/N=C\c1ccccn1)N/N=C\c1ccccn1	none
Cc1ccc(C2CC(C(F)(F)F)n3nc(C(=O)Nc4ccc(Cl)cc4)cc3N2)cc1 (centres undefined)	none
N#Cc1c(-c2cccc([N+](=O)[O-])c2)c(C#N)c(=O)n(N)c1N	none
Cc1ccc2c(c1)CC(C(=O)Nc1cc(F)c(-c3cn[nH]c3)cc1OCCN(C)C)CO2 (centres undefined)	none
O=C(N/N=C/c1ccc(Br)cc1)C1COc2ccccc2O1 (centres undefined)	TEAD-YAP block 37
Cc1ccc(C(=O)Nc2sc3c(c2C(N)=O)CCCCC3)o1	TEAD-YAP block 55
O=C(Nc1ccc(-c2ccccc2)cc1)c1ccccn1	TEAD-YAP block 63.6
O=C(CN1CCN(C(c2ccccc2)c2ccccc2)CC1)NCc1cccs1	none
CCC(=O)Nc1ccc2nc(SCC(=O)N3CCN(c4ccccc4)CC3)sc2c1	TEAD-YAP block 45.1
N#C/C(=C\c1ccccc1OCc1ccc(Cl)cc1Cl)c1nc2ccccc2[nH]1	none
CC(C)n1cnc2c(NCc3ccccc3)nc(N3CCN(Cc4ccc5c(c4)OCO5)CC3)nc21	none
COc1cc(Nc2nc(-c3cccc(C(C)=O)c3)nc3nc[nH]c23)cc(OC)c1OC	FBW7 activator 1.9
Cc1ccsc1/C=C1\S/C(=N/c2nccs2)NC1=O	TEAD-YAP block 38
CCC(=O)N(Cc1ccccc1)Cc1cc2cc(C)c(C)cc2n2nnnc12	none
O=C1NC(=S)N(c2ccccc2)C(=O)/C1=C\c1ccc([N+](=O)[O-])o1	MITF inh 80
N#Cc1ccc(-c2cnc3ccc(NCCc4ccccn4)nn23)cc1	TEAD-YAP block 63
O=C(NCCO)c1ccnc(N2CCN(c3ccccn3)CC2)c1	none
CCNC(=O)/C(C#N)=C/c1c(Oc2cc(C)ccc2C(C)C)nc2ccccn2c1=O	TEAD-YAP block 46
COc1ccc(CCNc2cc(C)nc(Nc3ccccn3)n2)cc1	none
